Assay results reported in PubChem BioAssay (NCI).
The panel holds about 83,000 compounds, 20% with a hit somewhere; the sample as a whole holds those more often.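 48-hour exposure, single concentration, 96-well plates; percent growth endpoint where 0 means no net growth. Active: below 10.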 Activity calls are given as the source filed them.

test system: CAKI-1 renal; test: NCI-60 one-dose screen, 48 h (100 = growth as untreated, 0 = no growth, -100 = all killed); settings: 10 µM unless noted

Row | SMILES | growth
1 | NC(=O)CSSCC(N)=O | 99% (inactive)
2 | C=C(C)[C@@H]1CC[C@]2(C(=O)N3CCN(C)CC3)CC[C@]3(C)[C@H](CC[C@@H]4[C@@]5(C)CC[C@H](O)C(C)(C)[C@@H]5CC[C@]43C)[C@@H]12 | -84% (active)
3 | O=C1Nc2cc(Cl)ccc2/C1=C\c1c(-c2ccc(F)cc2)nc2ccccn12 | 21.5% (inactive)
4 | CCc1ccc(-c2cn3ccnc3c(-c3ccc4ncn(Cc5ccccc5)c4c3)n2)cc1 | 52.1% (inactive)
5 | CCOC(=O)c1cc(C(=O)c2ccc(OC)c(OC)c2)n2ccc(/C=C/c3cc[n+](CC(=O)c4ccc(OC)c(OC)c4)cc3)cc12 | 96.2% (inactive)
6 | COc1cc(/C=C\c2cc(OC)c(OC)c(OC)c2)cc(NC(=O)/C=C/c2cc(OC)c(OC)c(OC)c2)c1OC | 22.7% (inactive)
7 | CN1C(N2CCN(S(=O)(=O)c3ccccc3)CC2)=NS(=O)(=O)c2ccccc21 | 104% (inactive)
8 | O=C1Nc2ccccc2/C1=C\c1c(-c2ccc(F)cc2)nc2ccccn12 | 44.3% (inactive)
9 | OCc1cnc2ccccc2c1NC1CCCCCC1 | 73.1% (inactive)
10 | Oc1c(Cl)cc(Cl)c(Cl)c1CNCCNCc1c(O)c(Cl)cc(Cl)c1Cl | 9.72% (active)
11 | CN1[C@@H]2CC[C@H]1/C(=C\c1ccccc1)C(=O)/C2=C/c1ccccc1 | 41.3% (inactive)
12 | O=C1c2c(c3c4cccc(F)c4[nH]c3c3ccc4ccccc4c23)C(=O)N1O | 29.4% (inactive)
13 | CN(C)CCC(=O)c1ccc([N+](=O)[O-])cc1 | 96.3% (inactive)
14 | Cc1ccc(-c2nc3ccccn3c2/C=C2/C(=O)Nc3cc(Cl)ccc32)cc1 | 62.6% (inactive)
15 | CC(=O)[C@@H]1CC[C@]2(C(N)=O)CC[C@]3(C)[C@H](CC[C@@H]4[C@@]5(C)CCCNC(C)(C)[C@@H]5CC[C@]43C)[C@@H]12 | 93.1% (inactive)
16 | CC(C)N1C(=O)S/C(=C2/SC(=O)N(C(C)C)C2=O)C1=O | 98.8% (inactive)
17 | NS(=O)(=O)c1ccc(CCN2C(=O)C3C(C2=O)C2(Cl)C(Cl)=C(Cl)C3(Cl)C2(Cl)Cl)cc1 (stereo not given) | 71.7% (inactive)
18 | Nc1c(S(=O)(=O)O)cc2c3c(cccc13)C(=O)OC2=O | 79.9% (inactive)

Row | SMILES | growth
19 | O=C(CCN1CCCC1)c1ccc([N+](=O)[O-])cc1 | 97.3% (inactive)
20 | O=C1Nc2ccc(F)cc2/C1=C\c1c(-c2ccccc2)nc2ccccn12 | 34.3% (inactive)
21 | O=Cc1ccc(-c2cn3ccnc3c(-c3ccc4ncn(Cc5ccccc5)c4c3)n2)cc1 | 63.4% (inactive)
22 | N#C/C(=C\c1ccc(C(F)(F)F)cc1)c1cc2ccccc2[nH]1 | 83.6% (inactive)
23 | O=C1c2cccc3c(-c4ccc5c(c4)ncn5C4CCCCC4)ccc(c23)C(=O)N1c1nc2ccccc2s1 | 72.8% (inactive)
24 | Cc1cccc(-c2cn3ccnc3c(-c3ccc4ncn(Cc5ccccc5)c4c3)n2)c1 | 75.2% (inactive)
25 | CCOC(=O)C1=C(CCl)NC(=O)NC1c1ccc2c(c1)OCO2 (stereo not given) | 47% (inactive)
26 | CCCN1[C@@H]2CC[C@H]1/C(=C\c1ccc(OC)c(OC)c1)C(=O)/C2=C/c1ccc(OC)c(OC)c1 | 45.9% (inactive)
27 | COc1ccc(C(=O)C2C(C#N)C(C#N)C3c4ccccc4C=CN23)cc1 (stereo not given) | 72.4% (inactive)
28 | O=C(C[n+]1cccc2ccccc21)c1ccc(O)c(O)c1 | 83.6% (inactive)
29 | COc1ccc(C(=O)c2nc3ccccc3n2CC(=O)c2ccc(F)cc2)cc1 | 115% (inactive)
30 | CC(=O)[C@@H]1CC[C@]2(CO)CC[C@]3(C)[C@H](CC[C@@H]4[C@@]5(C)CCCNC(C)(C)[C@@H]5CC[C@]43C)[C@@H]12 | 97.1% (inactive)
31 | NS(=O)(=O)c1ccc(CCN2C(=O)C=CC2=O)cc1 | 94.8% (inactive)
32 | Nc1ccccc1NC(=O)c1ccc(-n2nc(-c3ccccc3)c3ccccc32)cc1 | 73.4% (inactive)
33 | N#CC1C(C#N)C2c3ccccc3C=CN2C1C(=O)c1ccc(Br)cc1 (stereo not given) | 89.8% (inactive)
34 | O=C(CNCCN1CCOCC1)N1c2cccc3cccc(c23)N(C(=O)CNCCN2CCOCC2)C1c1cn(-c2ccccc2)nc1-c1cccc([N+](=O)[O-])c1 | 66% (inactive)
35 | C=C(C)[C@@H]1CC[C@]2(C(=O)N[C@H](CO)Cc3ccccc3)CC[C@]3(C)[C@H](CC[C@@H]4[C@@]5(C)CCCNC(C)(C)[C@@H]5CC[C@]43C)[C@@H]12 | -93.5% (active)
